This is one part of the list. Records with an inconclusive call do not appear. Active and inactive are the calls of the source. The call rests on the fitted dose curve; in most records, active means well fitted inhibition curve with a large enough effect; inconclusive means small, poorly fitted or top-dose-only effect; inactive means flat fitted curve, though single readings scatter.
These compounds were tested against Fructose-bisphosphate aldolase (Giardia intestinalis (strain ATCC 50803 / WB clone C6)) (UniProt A8B2U2) (assay: qHTS Assay for Inhibitors of Fructose-1,6-bisphosphate Aldolase from Giardia Lamblia: Primary screen confirmation (AID 2787;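 further: aldolase product measured through coupled diaphorase step turning resazurin into fluorescent resorufin; nearly all actives have a fitted effect of over 45% in size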)). Settings: purified Giardia aldolase enzyme activity; series mostly up to 57.5 µM.
Sequence of Fructose-bisphosphate aldolase (Giardia intestinalis (strain ATCC 50803 / WB clone C6)) (A8B2U2 whole entry, looked up): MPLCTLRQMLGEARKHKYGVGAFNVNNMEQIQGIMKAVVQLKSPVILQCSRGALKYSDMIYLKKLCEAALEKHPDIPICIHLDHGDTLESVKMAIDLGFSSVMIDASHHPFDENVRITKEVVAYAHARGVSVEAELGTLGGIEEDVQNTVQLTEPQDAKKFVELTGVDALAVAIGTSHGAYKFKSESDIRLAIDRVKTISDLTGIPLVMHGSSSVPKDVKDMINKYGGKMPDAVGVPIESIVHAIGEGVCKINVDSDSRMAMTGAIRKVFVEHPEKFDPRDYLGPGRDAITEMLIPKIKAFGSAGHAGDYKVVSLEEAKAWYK
Outline: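 Confirmation of primary hits by qHTS up to 57.5 uM final compound. Enzyme at 40 nM with 30 uM ZnCl2, 10 min RT pre-incubation, then substrate/coupling/resorufin-forming detection mix for 20 min before fluorescence read at 525/598 nm.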

outcome, inactive:
CN1CCN(CCCCOc2ccccc2-c2ccccc2)CC1
Cc1cccc(C)c1OCCN1CCOCC1
O=S(=O)(c1ccc(NC(=S)NN=C(C2CC2)C2CC2)cc1)N1CCOCC1
O=C1CCCN1CCCNC(=S)Nc1ccc(F)c(Cl)c1
O=C(NC(=S)Nc1ncccn1)c1ccccc1Br
CC1CCCN(S(=O)(=O)c2ccc(C(=O)Nc3nnc(-c4ccncc4)o3)cc2)C1 (stereo not given)
Cn1c(=O)[nH]c(=O)c2c1[nH]c(=S)n2Cc1ccccc1
O=c1[nH]c(=S)[nH]c2[nH]c(=S)[nH]c12
Cc1ccc(OCCCCc2c(C)n[nH]c2C)cc1
C=C(C)CNC(=S)N/N=C/c1ccccc1OCC(=O)O
CNC(=S)N/N=C/c1ccc(N2CCOCC2)s1
C/C(=N\NC(N)=S)c1cccnc1
C=CCc1cc(C)ccc1OCCCn1ccnc1
CCS(=O)(=O)c1cc([N+](=O)[O-])c(Sc2ccccc2N)s1
COc1ccc(C(=O)NC(=S)N2CCCCC2c2cccnc2)cc1OC (stereo not given)
